Laboratory results taken from PubChem BioAssay (NCI).
Compounds without any hit were thinned out: in the full panel of roughly 79,000, 15% have a hit. Values without a mark were called inactive. Active and inactive are the calls of the source. No stated cut-off is given here; in the data, active means growth inhibition above about 70%; inactive means the rest.

How the values were obtained:
[1] = NCI Yeast Anticancer Drug Screen. Data for the wt1 strain (AID 149);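 further: 0% = growth of vehicle-treated wt1 cultures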; conditions: S. cerevisiae wt1 strain (SPY 50644) growth inhibition, hits give high values
Procedure, shortened: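 Measured: growth of wt1 yeast under compound versus vehicle treatment, reported as inhibition.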

[2] = NCI Yeast Anticancer Drug Screen. Data for the rad50EPP+ strain (AID 151);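 further: 0% = growth of vehicle-treated control cultures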; conditions: S. cerevisiae rad50 mutant strain, hits give high values
Procedure, shortened: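 Exposing the rad50EPP+ strain to each compound, growth was compared with vehicle-only cultures to give inhibition.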

[3] = NCI Yeast Anticancer Drug Screen. Data for the mgt1 strain (AID 153); conditions: S. cerevisiae mgt1 mutant growth inhibition, hits give high values
Procedure, shortened: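 Genetically defined yeast (mgt1) treated with compound; inhibition of growth expressed against vehicle-treated controls.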

[4] = NCI Yeast Anticancer Drug Screen. Data for the rad50 strain (AID 155);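 further: 0% = growth of vehicle-only cultures of the same strain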; conditions: S. cerevisiae rad50 strain growth inhibition, hits give high values
Procedure, shortened: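 Growth of the mutant yeast was measured after compound exposure and referenced to vehicle-treated cultures.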

[5] = NCI Yeast Anticancer Drug Screen. Data for the mec2-1 strain (AID 157); conditions: S. cerevisiae mec2-1 strain, hits give high values
Procedure, shortened: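 Readout is yeast growth inhibition, normalised to vehicle-treated controls, in the mec2-1 strain exposed to compound.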

[6] = NCI Yeast Anticancer Drug Screen. Data for the rad14 strain (AID 159);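 further: 0% = growth of vehicle-treated control cultures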; conditions: S. cerevisiae rad14 strain growth inhibition, hits give high values
Procedure, shortened: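 Here, inhibition of yeast growth was measured after compound exposure, using a strain with a genetic defect in DNA damage repair and vehicle-treated cultures as the reference.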

[7] = NCI Yeast Anticancer Drug Screen. Data for the sgs1 mgt1 strain (AID 161);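 further: 0% = growth of cultures given vehicle only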; conditions: S. cerevisiae sgs1 mgt1 strain, hits give high values
Procedure, shortened: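 Percent growth inhibition was derived by comparing compound-exposed mutant yeast with vehicle-exposed cultures. The strain carries alterations in DNA damage repair.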

[8] = NCI Yeast Anticancer Drug Screen. Data for the CLN2oe strain (AID 163);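 further: 0% = growth of vehicle-only control cultures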; conditions: S. cerevisiae CLN2oe strain, hits give high values
Procedure, shortened: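 Values reflect how much compound exposure reduced yeast growth, referenced to vehicle-exposed cells. Assay organism is a strain with a defined genetic change affecting cell-cycle control.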

[9] = NCI Yeast Anticancer Drug Screen. Data for the cln2 rad14 strain (AID 165);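 further: 0% = growth equal to vehicle treated cultures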; conditions: S. cerevisiae cln2 rad14 strain, hits give high values
Procedure, shortened: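 Relative to vehicle controls, growth inhibition of compound-treated cln2 rad14 yeast was recorded.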

[10] = NCI Yeast Anticancer Drug Screen. Data for the bub3 strain (AID 167); conditions: S. cerevisiae bub3 mutant strain, hits give high values
Procedure, shortened: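 Whole-cell yeast assay. The mutant strain was incubated with compounds, and growth inhibition was determined by comparison with vehicle-treated cells.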

[11] = NCI Yeast Anticancer Drug Screen. Data for the wt2 strain (AID 169);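 further: 0% = growth of vehicle-treated yeast cultures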; conditions: S. cerevisiae wt2 strain growth inhibition, hits give high values
Procedure, shortened: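 Values express reduction in yeast growth under compound treatment, referenced to vehicle-treated cells.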

[12] = NCI Yeast Anticancer Drug Screen. Data for the mlh1 strain (AID 171);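 further: 0% = growth of vehicle-treated control cultures of the same strain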; conditions: S. cerevisiae mlh1 strain growth inhibition, hits give high values
Procedure, shortened: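 Steps: expose the defined-mutant yeast strain to compound; expose a parallel culture to vehicle; measure growth; express compound effect as inhibition relative to the vehicle culture.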

[13] = NCI Yeast Anticancer Drug Screen. Data for the sgs1 strain (AID 173);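 further: 0% = growth of vehicle-only control cultures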; conditions: S. cerevisiae sgs1 mutant, hits give high values
Procedure, shortened: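 Treat defined-mutant yeast with compound; measure growth; calculate inhibition relative to vehicle-treated cells.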

[14] = NCI Yeast Anticancer Drug Screen. Data for the mlh1 rad18 strain (AID 175); conditions: S. cerevisiae mlh1 rad18 strain growth inhibition, hits give high values
Procedure, shortened: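 Test agents were incubated with a yeast strain of defined genotype (DNA damage repair defect). Inhibition of growth was derived by comparison with vehicle-exposed cultures.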

[15] = NCI Yeast Anticancer Drug Screen. Data for the rad18 strain (AID 177); conditions: S. cerevisiae rad18 mutant growth inhibition, hits give high values
Procedure, shortened: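 A genetically defined yeast mutant impaired in DNA damage repair was treated with test compounds, then its growth was measured against cultures receiving vehicle alone.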

[16] = at 5.0 µM (retest, dose inferred, filed as 0.5)
[17] = at 50.0 µM (retest, dose inferred, filed as 5.0)

Compound: N#C/C(=C1C=C/C(=N\O)C(Cl)=C\1)c1ccccc1
- growth inhibition ([1]; at 1.2 µM): -2%
- growth inhibition ([1]; at 3.7 µM): -5%
- growth inhibition ([1]; at 11.0 µM): 2%
- growth inhibition ([1]; at 33.0 µM): 0%
- growth inhibition ([1]; at 100.0 µM): 3%
- growth inhibition ([2]; at 1.2 µM): 2%
- growth inhibition ([2]; at 3.7 µM): 16%
- growth inhibition ([2]; at 11.0 µM): 26%
- growth inhibition ([2]; at 33.0 µM): 21%
- growth inhibition ([2]; at 100.0 µM): 24%
- growth inhibition ([3]; at 1.2 µM): -3%
- growth inhibition ([3]; at 3.7 µM): 1%
- growth inhibition ([3]; at 11.0 µM): 3%
- growth inhibition ([3]; at 33.0 µM): 5%
- growth inhibition ([3]; at 100.0 µM): 10%
- growth inhibition ([4]; at 1.2 µM): 0%
- growth inhibition ([4]; at 3.7 µM): 3%
- growth inhibition [4, 16]: 24%
- growth inhibition ([4]; at 11.0 µM): 8%
- growth inhibition ([4]; at 33.0 µM): 13%
- growth inhibition [4, 17]: 76% (active)
- growth inhibition ([4]; at 50.0 µM): 55.8%
- growth inhibition ([4]; at 100.0 µM): 14%
- growth inhibition ([5]; at 1.2 µM): -1%
- growth inhibition ([5]; at 3.7 µM): 0%
- growth inhibition [5, 16]: -11%
- growth inhibition ([5]; at 11.0 µM): 2%
- growth inhibition ([5]; at 33.0 µM): 5%
- growth inhibition [5, 17]: 36%
- growth inhibition ([5]; at 50.0 µM): 43%
- growth inhibition ([5]; at 100.0 µM): 14%
- growth inhibition ([6]; at 1.2 µM): 2%
- growth inhibition ([6]; at 3.7 µM): 8%
- growth inhibition ([6]; at 11.0 µM): 15%
- growth inhibition ([6]; at 33.0 µM): 17%
- growth inhibition ([6]; at 100.0 µM): 26%
- growth inhibition [7, 16]: 52%
- growth inhibition [7, 17]: 85% (active)
- growth inhibition ([7]; at 50.0 µM): 40.1%
- growth inhibition ([8]; at 1.2 µM): 2%
- growth inhibition ([8]; at 3.7 µM): 3%
- growth inhibition ([8]; at 11.0 µM): 6%
- growth inhibition ([8]; at 33.0 µM): 15%
- growth inhibition ([8]; at 100.0 µM): 13%
- growth inhibition [9, 16]: 12%
- growth inhibition [9, 17]: 46%
- growth inhibition ([9]; at 50.0 µM): -43.9%
- growth inhibition ([10]; at 1.2 µM): -1%
- growth inhibition ([10]; at 3.7 µM): 2%
- growth inhibition [10, 16]: 37%
- growth inhibition ([10]; at 11.0 µM): 4%
- growth inhibition ([10]; at 33.0 µM): 14%
- growth inhibition [10, 17]: 71% (active)
- growth inhibition ([10]; at 50.0 µM): 72.7% (active)
- growth inhibition ([10]; at 100.0 µM): 16%
- growth inhibition ([11]; at 1.2 µM): -13%
- growth inhibition ([11]; at 3.7 µM): -11%
- growth inhibition ([11]; at 11.0 µM): -9%
- growth inhibition ([11]; at 33.0 µM): -9%
- growth inhibition ([11]; at 100.0 µM): -1%
- growth inhibition ([12]; at 1.2 µM): -4%
- growth inhibition ([12]; at 3.7 µM): 4%
- growth inhibition ([12]; at 11.0 µM): 7%
- growth inhibition ([12]; at 33.0 µM): 10%
- growth inhibition ([12]; at 100.0 µM): 23%
- growth inhibition ([13]; at 1.2 µM): -3%
- growth inhibition ([13]; at 3.7 µM): 7%
- growth inhibition ([13]; at 11.0 µM): 6%
- growth inhibition ([13]; at 33.0 µM): 16%
- growth inhibition ([13]; at 100.0 µM): 33%
- growth inhibition [14, 16]: 45%
- growth inhibition [14, 17]: 87% (active)
- growth inhibition ([14]; at 50.0 µM): 80.7% (active)
- growth inhibition ([15]; at 1.2 µM): -1%
- growth inhibition ([15]; at 3.7 µM): 1%
- growth inhibition ([15]; at 11.0 µM): -2%
- growth inhibition ([15]; at 33.0 µM): 2%
- growth inhibition ([15]; at 100.0 µM): 13%

Compound: O=C(Nc1ccn(C2CC(O)C(COC(c3ccccc3)(c3ccccc3)c3ccccc3)O2)c(=O)n1)c1ccccc1 (stereo unspecified)
- growth inhibition ([1]; at 1.2 µM): -40%
- growth inhibition ([1]; at 3.7 µM): -22%
- growth inhibition ([1]; at 11.0 µM): 94% (active)
- growth inhibition ([1]; at 33.0 µM): 94% (active)
- growth inhibition ([1]; at 100.0 µM): 89% (active)
- growth inhibition ([2]; at 1.2 µM): -26%
- growth inhibition ([2]; at 3.7 µM): -10%
- growth inhibition ([2]; at 11.0 µM): -9%
- growth inhibition ([2]; at 33.0 µM): 10%
- growth inhibition ([2]; at 100.0 µM): -15%
- growth inhibition ([3]; at 1.2 µM): -22%
- growth inhibition ([3]; at 3.7 µM): 14%
- growth inhibition ([3]; at 11.0 µM): 81% (active)
- growth inhibition ([3]; at 33.0 µM): 82% (active)
- growth inhibition ([3]; at 100.0 µM): 79% (active)
- growth inhibition ([4]; at 1.2 µM): -44%
- growth inhibition ([4]; at 3.7 µM): 20%
- growth inhibition [4, 16]: 85% (active)
- growth inhibition ([4]; at 11.0 µM): 89% (active)
- growth inhibition ([4]; at 33.0 µM): 87% (active)
- growth inhibition [4, 17]: 94% (active)
- growth inhibition ([4]; at 50.0 µM): 43.2%
- growth inhibition ([4]; at 100.0 µM): 83% (active)
- growth inhibition ([5]; at 1.2 µM): -43%
- growth inhibition ([5]; at 3.7 µM): -1%
- growth inhibition [5, 16]: 64%
- growth inhibition ([5]; at 11.0 µM): 91% (active)
- growth inhibition ([5]; at 33.0 µM): 91% (active)
- growth inhibition [5, 17]: 83% (active)
- growth inhibition ([5]; at 50.0 µM): 97.6% (active)
- growth inhibition ([5]; at 100.0 µM): 88% (active)
- growth inhibition ([6]; at 1.2 µM): -32%
- growth inhibition ([6]; at 3.7 µM): 9%
- growth inhibition ([6]; at 11.0 µM): 78% (active)
- growth inhibition ([6]; at 33.0 µM): 81% (active)
- growth inhibition ([6]; at 100.0 µM): 78% (active)
- growth inhibition [7, 16]: 50%
- growth inhibition [7, 17]: 94% (active)
- growth inhibition ([7]; at 50.0 µM): 37.6%
- growth inhibition ([8]; at 1.2 µM): -15%
- growth inhibition ([8]; at 3.7 µM): 36%
- growth inhibition ([8]; at 11.0 µM): 96% (active)
- growth inhibition ([8]; at 33.0 µM): 94% (active)
- growth inhibition ([8]; at 100.0 µM): 92% (active)
- growth inhibition [9, 16]: 83% (active)
- growth inhibition [9, 17]: 96% (active)
- growth inhibition ([9]; at 50.0 µM): 92.8% (active)
- growth inhibition ([10]; at 1.2 µM): -34%
- growth inhibition ([10]; at 3.7 µM): -11%
- growth inhibition [10, 16]: 89% (active)
- growth inhibition ([10]; at 11.0 µM): 81% (active)
- growth inhibition ([10]; at 33.0 µM): 84% (active)
- growth inhibition [10, 17]: 95% (active)
- growth inhibition ([10]; at 50.0 µM): 81.5% (active)
- growth inhibition ([10]; at 100.0 µM): 82% (active)
- growth inhibition ([11]; at 1.2 µM): -15%
- growth inhibition ([11]; at 3.7 µM): 1%
- growth inhibition ([11]; at 11.0 µM): 81% (active)
- growth inhibition ([11]; at 33.0 µM): 84% (active)
- growth inhibition ([11]; at 100.0 µM): 79% (active)
- growth inhibition ([12]; at 1.2 µM): -43%
- growth inhibition ([12]; at 3.7 µM): -19%
- growth inhibition ([12]; at 11.0 µM): 74% (active)
- growth inhibition ([12]; at 33.0 µM): 79% (active)
- growth inhibition ([12]; at 100.0 µM): 74% (active)
- growth inhibition ([13]; at 1.2 µM): 6%
- growth inhibition ([13]; at 3.7 µM): 3%
- growth inhibition ([13]; at 11.0 µM): 84% (active)
- growth inhibition ([13]; at 33.0 µM): 85% (active)
- growth inhibition ([13]; at 100.0 µM): 79% (active)
- growth inhibition [14, 16]: 87% (active)
- growth inhibition [14, 17]: 95% (active)
- growth inhibition ([14]; at 50.0 µM): 94.8% (active)
- growth inhibition ([15]; at 1.2 µM): -35%
- growth inhibition ([15]; at 3.7 µM): 21%
- growth inhibition ([15]; at 11.0 µM): 86% (active)
- growth inhibition ([15]; at 33.0 µM): 85% (active)
- growth inhibition ([15]; at 100.0 µM): 83% (active)
